From PubChem BioAssay (NCI)
About 83,000 compounds went through this panel and 20% of them were active in at least one assay; those are over-represented in the sample as a whole.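 48-hour exposure, single concentration, 96-well plates; percent growth endpoint where 0 means no net growth. Active: below 10.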 Calls of active or inactive are those of the source.

Columns and labels:
Test in all cases: NCI-60 one-dose screen, 48 h (100 = growth as untreated, 0 = no growth, -100 = all killed)
Details in all cases: 10 µM unless noted
T-47D breast = tested on: T-47D breast
BT-549 breast = tested on: BT-549 breast
MDA-MB-435 melanoma = tested on: MDA-MB-435 melanoma
SW-620 colon = tested on: SW-620 colon
MCF7 breast = tested on: MCF7 breast
HCT-116 colon = tested on: HCT-116 colon
HCC-2998 colon = tested on: HCC-2998 colon
KM12 colon = tested on: KM12 colon

Measured: growth

COc1ccc(-c2cc3c4c(nc5ccccc5c4c2)CC(c2cc(OC)c(OC)c(OC)c2)O3)cc1 (centres undefined)
inactive: T-47D breast 14.1% | BT-549 breast 64.6% | MDA-MB-435 melanoma 56.4% | SW-620 colon 37.9% | MCF7 breast 61.3% | HCC-2998 colon 43.1% | KM12 colon 60.4%
active: HCT-116 colon 1.01%

COc1cc(C(=O)N2N=C(c3ccc(S(C)(=O)=O)cc3)CC2c2ccco2)cc(OC)c1OC (centres undefined)
active: MDA-MB-435 melanoma 6.67%
inactive: T-47D breast 59.3% | BT-549 breast 48.5% | SW-620 colon 42.3% | MCF7 breast 37% | HCT-116 colon 50.6% | HCC-2998 colon 59.9% | KM12 colon 49.7%

N#C/C(=C\c1cccc2cnccc12)n1nnc2cccc(F)c21
inactive: T-47D breast 23.5% | BT-549 breast 17% | MDA-MB-435 melanoma 29% | SW-620 colon 21.5% | MCF7 breast 19.3% | HCT-116 colon 10.4% | HCC-2998 colon 42.7% | KM12 colon 62.1%

Cc1ccc(-c2nc(SCC(=O)Nc3nc(-c4ccc(Cl)cc4)cs3)[nH]c(=O)c2C#N)cc1
inactive: T-47D breast 87.2% | BT-549 breast 83.6% | MDA-MB-435 melanoma 107% | SW-620 colon 107% | MCF7 breast 97.7% | HCT-116 colon 91.6% | HCC-2998 colon 109% | KM12 colon 96.1%

Cc1nc2ccccc2n1CC1C(=O)NC(=O)NC1=O
inactive: T-47D breast 107% | BT-549 breast 121% | MDA-MB-435 melanoma 101% | SW-620 colon 108% | MCF7 breast 100% | HCT-116 colon 104% | HCC-2998 colon 127% | KM12 colon 103%

O=C(O)CCC(=O)Nc1nnc(-c2ccccc2)s1
inactive: T-47D breast 94.3% | BT-549 breast 102% | MDA-MB-435 melanoma 100% | SW-620 colon 108% | MCF7 breast 79.9% | HCT-116 colon 103% | HCC-2998 colon 102% | KM12 colon 103%

c1cc(-c2nnc(SSc3ncnc4nc[nH]c34)o2)ccn1
inactive: T-47D breast 42.3% | BT-549 breast 51.7% | MDA-MB-435 melanoma 16% | SW-620 colon 34.6% | MCF7 breast 23% | HCT-116 colon 16.6% | HCC-2998 colon 10.3% | KM12 colon 45.8%

O=c1c2cc(F)ccc2sc2c(N3CCCCC3)nc3ccccc3c12
inactive: T-47D breast 105% | BT-549 breast 90.3% | MDA-MB-435 melanoma 107% | SW-620 colon 104% | MCF7 breast 95.8% | HCT-116 colon 90.9% | HCC-2998 colon 101% | KM12 colon 105%

CNCCCC12CCC(c3ccccc31)c1ccccc12
inactive: T-47D breast 89% | BT-549 breast 78.3% | MDA-MB-435 melanoma 78.9% | SW-620 colon 98.2% | MCF7 breast 87.3% | HCT-116 colon 69.1% | HCC-2998 colon 50.5% | KM12 colon 94.1%

C=CCNc1ccc2c3c(cccc13)C(=O)N(N1C(=O)c3cccc4cccc(c34)C1=O)C2=O
inactive: T-47D breast 96.5% | BT-549 breast 105% | MDA-MB-435 melanoma 101% | SW-620 colon 108% | MCF7 breast 87.4% | HCT-116 colon 99.6% | HCC-2998 colon 107% | KM12 colon 105%

O=c1cc(SCc2ccccc2)nc[nH]1
inactive: T-47D breast 114% | BT-549 breast 103% | MDA-MB-435 melanoma 106% | SW-620 colon 107% | MCF7 breast 101% | HCT-116 colon 104% | HCC-2998 colon 112% | KM12 colon 94.8%

CNCCCNc1nc2ccccc2c2c(=O)c3cc(OC)ccc3sc12
active: SW-620 colon -50.3% | HCC-2998 colon -71%
inactive: T-47D breast 81.7% | BT-549 breast 89.2% | MDA-MB-435 melanoma 37.3% | MCF7 breast 59.4% | HCT-116 colon 10.3% | KM12 colon 35.3%

COc1cc(C(=O)/C=C/c2c(Cl)nc3sccn23)cc(OC)c1OC
inactive: T-47D breast 81.3% | BT-549 breast 81.3% | MDA-MB-435 melanoma 72.5% | SW-620 colon 65.8% | MCF7 breast 54.8% | HCT-116 colon 52.3% | HCC-2998 colon 104% | KM12 colon 56.7%

C=C1C(=O)O[C@H]2[C@H]1CC/C(COC(=O)C(C)c1ccc(CC(C)C)cc1)=C\CC[C@@]1(C)O[C@@H]21 (some centres undefined)
inactive: HCC-2998 colon 72.2% | KM12 colon 31.8%
active: T-47D breast -35% | BT-549 breast -1.34% | MDA-MB-435 melanoma -11.7% | SW-620 colon -60.1% | MCF7 breast 9.15% | HCT-116 colon -73.7%

c1ccc2c(-c3nc(-c4c[nH]c5ccncc45)cs3)c[nH]c2c1
active: MDA-MB-435 melanoma -79.8% | SW-620 colon -63% | HCT-116 colon -15.3% | HCC-2998 colon -34.4%
inactive: T-47D breast 58.8% | BT-549 breast 77.3% | MCF7 breast 20.5% | KM12 colon 34%

NC(=O)C1(Nc2ccc(Br)cc2)CCCC1
inactive: T-47D breast 98.9% | BT-549 breast 104% | MDA-MB-435 melanoma 105% | SW-620 colon 106% | MCF7 breast 92.2% | HCT-116 colon 105% | HCC-2998 colon 116% | KM12 colon 109%

COc1cccc2c(=O)c3c(sc12)c(NCCCN)nc1ccccc13
active: SW-620 colon -48.7% | HCT-116 colon -73.9% | HCC-2998 colon -57.3%
inactive: T-47D breast 82.6% | BT-549 breast 90.4% | MDA-MB-435 melanoma 33.9% | MCF7 breast 24.9% | KM12 colon 13%

N#Cc1c(-c2ccc(Cl)cc2)nc(NCCO)[nH]c1=O
inactive: T-47D breast 89.4% | BT-549 breast 102% | MDA-MB-435 melanoma 106% | SW-620 colon 112% | MCF7 breast 95.3% | HCT-116 colon 104% | HCC-2998 colon 103% | KM12 colon 96.9%

O=c1ccn(Cc2cn(-c3c4ccccc4nc4ccccc34)nn2)c(=O)[nH]1
inactive: T-47D breast 38% | BT-549 breast 100% | MDA-MB-435 melanoma 99.4% | SW-620 colon 93% | MCF7 breast 36.4% | HCT-116 colon 92.4% | HCC-2998 colon 90.5% | KM12 colon 104%

Cc1ccc2c(-c3cc(-c4ccccc4)nc(N)c3C#N)cc(=O)oc2c1
inactive: T-47D breast 86% | BT-549 breast 75.8% | MDA-MB-435 melanoma 106% | SW-620 colon 107% | MCF7 breast 100% | HCT-116 colon 87.1% | HCC-2998 colon 96.4% | KM12 colon 97.4%

COC(=O)/C=C1\S/C(=N\Nc2ccc([N+](=O)[O-])cc2[N+](=O)[O-])N(C2CCCCC2)C1=O
inactive: T-47D breast 12.9% | BT-549 breast 86% | MDA-MB-435 melanoma 79% | SW-620 colon 22.7% | MCF7 breast 23.1% | HCT-116 colon 29.8% | HCC-2998 colon 63.1% | KM12 colon 45.9%

NCCCNc1nc2ccc(Cl)cc2c2c(=O)c3cc(F)ccc3sc12
active: SW-620 colon -79% | HCT-116 colon -47.8% | HCC-2998 colon -40.8%
inactive: T-47D breast 76.3% | BT-549 breast 106% | MDA-MB-435 melanoma 30.8% | MCF7 breast 47.2% | KM12 colon 11.8%

COc1ccc(-c2ncnc3c2ncn3CC#CCCl)cc1
inactive: T-47D breast 53.1% | BT-549 breast 50.1% | MDA-MB-435 melanoma 40.2% | SW-620 colon 48.9% | MCF7 breast 35.7% | HCT-116 colon 52.5% | HCC-2998 colon 84.8% | KM12 colon 72.6%

COc1cc(-c2nc3sccn3c2-c2ccnc(NCCCNS(=O)(=O)c3ccc(F)cc3)n2)ccc1F
inactive: T-47D breast 15.5% | BT-549 breast 42.8% | MDA-MB-435 melanoma 65.8% | SW-620 colon 106% | MCF7 breast 76.1% | HCT-116 colon 58.1% | HCC-2998 colon 95.5% | KM12 colon 74.2%

O=C(O)CCC/C=C\C[C@H]1C=CC(=O)/C1=C/C[C@@H](O)CCc1cccc(C(F)(F)F)c1
inactive: T-47D breast 21.4% | MCF7 breast 11%
active: BT-549 breast 5.1% | MDA-MB-435 melanoma -53.5% | SW-620 colon -35.8% | HCT-116 colon -66.4% | HCC-2998 colon -84.4% | KM12 colon -47%

COc1ccc2[nH]c(-c3ccccc3)c(/C=C(\C#N)S(=O)(=O)c3ccccc3)c2c1
inactive: T-47D breast 38.1% | BT-549 breast 64.5% | SW-620 colon 35.6% | MCF7 breast 26.2% | HCT-116 colon 31.4% | HCC-2998 colon 68.4% | KM12 colon 33.4%
active: MDA-MB-435 melanoma 2.24%

CC1=NN(c2ccc(S(=O)(=O)O)cc2)C(=O)C1N=Nc1ccc(-c2ccc(N=Nc3ccc(OS(=O)(=O)c4ccc(C)cc4)cc3)c(S(=O)(=O)O)c2)cc1 (centres undefined)
inactive: T-47D breast 90.3% | BT-549 breast 68.4% | MDA-MB-435 melanoma 95.1% | SW-620 colon 103% | MCF7 breast 88.7% | HCT-116 colon 93.9% | HCC-2998 colon 104% | KM12 colon 105%

COc1c(B(O)O)cc(C)cc1-c1nc2ccc3[nH]ncc3c2c2c1CCCC2
inactive: T-47D breast 78.5% | BT-549 breast 24.2% | MDA-MB-435 melanoma 22.5% | MCF7 breast 54.6% | HCT-116 colon 21.3% | HCC-2998 colon 62.9% | KM12 colon 30.6%
active: SW-620 colon 8.73%

CCCCCCCCCCCCCCCCCCOc1ccccc1CC(=O)OCC[N+](CC)(CC)CC
inactive: T-47D breast 23.5% | BT-549 breast 76.3% | MDA-MB-435 melanoma 11% | SW-620 colon 21.6% | MCF7 breast 12.9% | HCT-116 colon 19.8% | HCC-2998 colon 22.5% | KM12 colon 51.3%

CCS(=O)(=O)c1ncnc2nc[nH]c12
inactive: T-47D breast 89.8% | BT-549 breast 90.9% | MDA-MB-435 melanoma 104% | SW-620 colon 99.8% | MCF7 breast 89.2% | HCT-116 colon 87.3% | HCC-2998 colon 107% | KM12 colon 108%

COc1c(C2CC(=O)Nc3c2c(C)nn3-c2nc3ccccc3[nH]2)cc2c(c1OC)OCO2 (centres undefined)
inactive: T-47D breast 43.8% | BT-549 breast 47.8% | SW-620 colon 36.4% | MCF7 breast 24.1% | HCT-116 colon 28.5% | HCC-2998 colon 94.1% | KM12 colon 45.9%
active: MDA-MB-435 melanoma -32.7%

COc1ccc(C(=O)/C=C/c2sc(Cl)nc2Cl)cc1
inactive: T-47D breast 59% | MDA-MB-435 melanoma 15.7% | SW-620 colon 18.6% | HCT-116 colon 17.7% | KM12 colon 39%
active: BT-549 breast -4.31% | MCF7 breast -7.05% | HCC-2998 colon -36%

O=c1n(Cc2ccc3ccccc3c2)ccn1Cc1ccc2ccccc2c1
inactive: T-47D breast 55.5% | BT-549 breast 92.4% | MDA-MB-435 melanoma 107% | SW-620 colon 102% | MCF7 breast 97.6% | HCT-116 colon 70.6% | HCC-2998 colon 103% | KM12 colon 96.4%
